The nature of experiment [1]: qHTS assay for identifying genotoxic compounds that show differential cytotoxicity against isogenic chicken DT40 cell lines with known DNA damage response pathways - Rev3 mutant cell line (AID 743014). Also: nearly all actives have a fitted effect of over 55% in size. Also: potency is read from the fitted curve at half-maximal effect.
Experiment [2] is described as follows: qHTS assay for identifying genotoxic compounds that show differential cytotoxicity against isogenic chicken DT40 cell lines with known DNA damage response pathways - Rad54/Ku70 mutant cell line (AID 743015). Also: nearly all actives have a fitted effect of over 60% in size. Also: potency is read from the fitted curve at half-maximal effect. For orientation: In qHTS, concentration-response curves come from the screen itself.
A short description of experiment [3]: qHTS assay to identify small molecule antagonists of the androgen receptor (AR) signaling pathway - cell viability counter screen (AID 743033; also: nearly all actives have a fitted effect of over 45% in size).
Experiment [4] in a line: qHTS assay to identify small molecule antagonists of the thyroid receptor (TR) signaling pathway - cell viability counter screen (AID 743064). Also: nearly all actives have a fitted effect of over 50% in size. The gist of the method: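 GH3.TRE-Luc cells, 4 h pre-plating; cpd + T3 1 nM final; 37 °C 23.5 h; CellTiter-Fluor 30 min; fluorescence read.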
Experiment [5] can be described thus: qHTS assay to identify small molecule antagonists of the thyroid receptor (TR) signaling pathway (AID 743065). Also: nearly all actives have a fitted effect of over 55% in size. Also: potency is read from the fitted curve at half-maximal effect. The method, boiled down:
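Antagonism measured as loss of luciferase signal in GH3 cells stably carrying a TRE-luciferase reporter, co-treated with compound and T3 (1 nM final) for 23.5 h at 37 C. Viability was read in the same well by CellTiter-Fluor.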

For experiment [6], the system named is thyroid hormone receptor (rat, GH3 cells). In words: qHTS assay to identify small molecule agonists of the thyroid receptor (TR) signaling pathway (AID 743066; calls by dose curve).
Experiment [7] addresses Estrogen receptor (Homo sapiens) (UniProt P03372). In words: qHTS assay to identify small molecule antagonists of the estrogen receptor alpha (ER-alpha) signaling pathway (AID 743069; active = well fitted curve in the direction sought with a large enough effect in the signal ratio in the repeat runs, not every such curve was filed as active; the % refers to the signal ratio). The method, boiled down:
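Compound effects are measured against 17beta-estradiol stimulation in HEK293 cells with a UAS-controlled beta-lactamase reporter for ER-alpha. Exposure lasts 18 hr at 37C; LiveBLAzer B/G FRET substrate follows for 2 hr at room temperature.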

Experiment [8] can be described thus: qHTS assay to identify small molecule antagonists of the estrogen receptor alpha (ER-alpha) signaling pathway - cell viability counter screen (AID 743074; calls by dose curve;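 also: HEK293 cells carrying ER-alpha-UAS-bla reporter stimulated with 17beta-estradiol; nearly all actives have a fitted effect of over 45% in size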).
Experiment [9] has as its target Estrogen receptor (Homo sapiens) (UniProt P03372). The experiment is described as follows: qHTS assay to identify small molecule agonists of the estrogen receptor alpha (ER-alpha) signaling pathway (AID 743075; calls by dose curve).
For experiment [10] the target is unchanged. The experiment is described as follows: qHTS assay to identify small molecule agonists of the estrogen receptor alpha (ER-alpha) signaling pathway using the BG1 cell line (AID 743079). Also: nearly all actives have a fitted effect of over 20% in size. Also: potency is read from the fitted curve at half-maximal effect.
The nature of experiment [11]: qHTS assay to identify small molecule antagonists of the estrogen receptor alpha (ER-alpha) signaling pathway using the BG1 cell line - cell viability counter screen (AID 743081).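 Also: compound given together with 17beta-estradiol as the ER stimulus; series mostly up to about 70 µM; nearly all actives have a fitted effect of over 45% in size.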
For the next experiment, the target named is Aromatase (Homo sapiens) (UniProt P11511). In words: qHTS assay to identify aromatase inhibitors (AID 743083). Also: series mostly up to about 70 µM; nearly all actives have a fitted effect of over 55% in size.
The nature of experiment [12]: qHTS assay for identifying genotoxic compounds that show differential cytotoxicity against isogenic chicken DT40 cell lines with known DNA damage response pathways - wild type cell line (AID 743012). Also: nearly all actives have a fitted effect of over 60% in size. The method, boiled down:
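First, wild type DT40 cells were plated at 300 per well and equilibrated about 0.5 h at 37 C/5% CO2. Next, compounds in DMSO were added and exposure lasted 40 h. Finally, CellTiter-Glo was added for 30 min at room temperature and luminescence recorded.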

A short description of experiment [13]: qHTS assay to identify small molecule antagonists of the androgen receptor (AR) signaling pathway using the MDA cell line - cell viability counter screen (AID 743041; also: nearly all actives have a fitted effect of over 45% in size). The gist of the method: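 R1881-driven MDA-kb2 AR-luc cells, 3,000/well, were dosed with library compounds for 16 h; cell health came from CellTiter-Fluor fluorescence in the reporter wells.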

A short description of experiment [14]: qHTS assay to identify small molecule antagonists of the estrogen receptor alpha (ER-alpha) signaling pathway using the BG1 cell line (AID 743080; calls by dose curve;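 also: BG1 cells stimulated with 17beta-estradiol alongside compound; series mostly up to about 70 µM; nearly all actives have a fitted effect of over 25% in size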). The gist of the method:
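Luminescence from a 4×ERE-luciferase reporter in BG1-Luc-4E2 cells served as read-out. Cells, pre-cultured 5 days in stripped-serum phenol-red-free medium, were exposed to compound with 17beta-estradiol co-stimulation for 21.5 h at 37 C.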

Experiment [15] concerns the target Androgen receptor (Homo sapiens) (UniProt P10275). The experiment is described as follows: qHTS assay to identify small molecule antagonists of the androgen receptor (AR) signaling pathway (AID 743035; active = well fitted inhibition curve with a large enough effect in the signal ratio in the repeat runs, not every such curve was filed as active; the % refers to the signal ratio). The gist of the method: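 Beta-lactamase FRET read (2 h RT incubation with LiveBLAzer B/G) following 16 h of compound plus R1881 treatment of AR-UAS-bla HEK293 cells, which had been pre-incubated 4 h at 37C.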

Experiment [16] shares this target. In words: qHTS assay to identify small molecule agonists of the androgen receptor (AR) signaling pathway (AID 743036; active = well fitted activation curve with a large enough effect in the signal ratio in the repeat runs, with a control signal flat, not every such curve was filed as active; the % refers to the signal ratio). The method, boiled down:
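AR-bla HEK293 cells, 2,000/well; 4 h preincubation 37C/5% CO2; compound (DMSO) 16 h at 37C; LiveBLAzer B/G FRET substrate 2 h RT; fluorescence intensity read-out.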

Experiment [17] has the same target. In words: qHTS assay to identify small molecule agonists of the androgen receptor (AR) signaling pathway using the MDA cell line (AID 743040; also: nearly all actives have a fitted effect of over 20% in size; also: potency is read from the fitted curve at half-maximal effect). The method, boiled down:
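After a 5 h incubation at 37C and 0% CO2, MDA-kb2 reporter cells were dosed with compounds in DMSO and kept 16 h under the same conditions. Luciferase activity was then read as luminescence with ONE-Glo.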

For experiment [18] the target is unchanged. The experiment is described as follows: qHTS assay to identify small molecule antagonists of the androgen receptor (AR) signaling pathway using the MDA cell line (AID 743042; also: nearly all actives have a fitted effect of over 55% in size). The method, boiled down: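 Antagonist mode: compounds plus R1881 agonist added to MDA-kb2 AR-luc cells, incubated 16 h at 37C. Luciferase reporter luminescence quantified, with multiplexed CellTiter-Fluor readout for cell viability.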

Structures are written as SMILES. Inconclusive results are not listed. The source made the active and inactive calls. Unless noted, calls follow the shape of the dose curve; as a rule, active = well fitted curve in the direction sought with a large enough effect in the repeat runs; inconclusive = weak or mixed curves; inactive = no such curve, though single readings can be large; an effect the other way counts as inactive or inconclusive.

Chain of Aromatase (Homo sapiens) (P11511 whole entry, looked up): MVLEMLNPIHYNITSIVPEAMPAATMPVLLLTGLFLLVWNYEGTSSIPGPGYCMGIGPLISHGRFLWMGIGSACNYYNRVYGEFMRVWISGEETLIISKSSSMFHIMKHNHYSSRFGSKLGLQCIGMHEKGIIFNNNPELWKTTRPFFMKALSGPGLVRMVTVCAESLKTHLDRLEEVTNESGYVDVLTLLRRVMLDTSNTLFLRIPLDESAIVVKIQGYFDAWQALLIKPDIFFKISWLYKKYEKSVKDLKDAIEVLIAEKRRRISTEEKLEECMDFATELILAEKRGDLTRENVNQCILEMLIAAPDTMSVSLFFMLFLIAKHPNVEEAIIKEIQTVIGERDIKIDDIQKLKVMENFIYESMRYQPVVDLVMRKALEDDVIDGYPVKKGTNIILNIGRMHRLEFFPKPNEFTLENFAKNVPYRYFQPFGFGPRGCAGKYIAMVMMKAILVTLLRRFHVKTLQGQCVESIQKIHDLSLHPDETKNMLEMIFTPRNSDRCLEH
Chain of Estrogen receptor (Homo sapiens) (P03372 whole entry, looked up): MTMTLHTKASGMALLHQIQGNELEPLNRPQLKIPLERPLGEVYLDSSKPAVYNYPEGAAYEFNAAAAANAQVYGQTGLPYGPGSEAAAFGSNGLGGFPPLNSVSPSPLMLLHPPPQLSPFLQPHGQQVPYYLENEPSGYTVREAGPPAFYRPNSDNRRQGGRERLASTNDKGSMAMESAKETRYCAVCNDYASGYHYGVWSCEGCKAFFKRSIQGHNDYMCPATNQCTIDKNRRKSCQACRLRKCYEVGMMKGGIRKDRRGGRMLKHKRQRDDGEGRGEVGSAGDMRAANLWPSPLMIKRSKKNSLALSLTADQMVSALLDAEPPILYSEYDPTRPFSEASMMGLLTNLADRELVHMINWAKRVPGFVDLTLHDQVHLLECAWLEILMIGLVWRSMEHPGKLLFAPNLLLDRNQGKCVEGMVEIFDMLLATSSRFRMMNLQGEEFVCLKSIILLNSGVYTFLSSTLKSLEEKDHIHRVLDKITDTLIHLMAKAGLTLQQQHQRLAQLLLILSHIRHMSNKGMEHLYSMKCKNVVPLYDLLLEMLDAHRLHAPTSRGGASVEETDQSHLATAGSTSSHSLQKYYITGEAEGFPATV
Chain of Androgen receptor (Homo sapiens) (P10275 whole entry, looked up): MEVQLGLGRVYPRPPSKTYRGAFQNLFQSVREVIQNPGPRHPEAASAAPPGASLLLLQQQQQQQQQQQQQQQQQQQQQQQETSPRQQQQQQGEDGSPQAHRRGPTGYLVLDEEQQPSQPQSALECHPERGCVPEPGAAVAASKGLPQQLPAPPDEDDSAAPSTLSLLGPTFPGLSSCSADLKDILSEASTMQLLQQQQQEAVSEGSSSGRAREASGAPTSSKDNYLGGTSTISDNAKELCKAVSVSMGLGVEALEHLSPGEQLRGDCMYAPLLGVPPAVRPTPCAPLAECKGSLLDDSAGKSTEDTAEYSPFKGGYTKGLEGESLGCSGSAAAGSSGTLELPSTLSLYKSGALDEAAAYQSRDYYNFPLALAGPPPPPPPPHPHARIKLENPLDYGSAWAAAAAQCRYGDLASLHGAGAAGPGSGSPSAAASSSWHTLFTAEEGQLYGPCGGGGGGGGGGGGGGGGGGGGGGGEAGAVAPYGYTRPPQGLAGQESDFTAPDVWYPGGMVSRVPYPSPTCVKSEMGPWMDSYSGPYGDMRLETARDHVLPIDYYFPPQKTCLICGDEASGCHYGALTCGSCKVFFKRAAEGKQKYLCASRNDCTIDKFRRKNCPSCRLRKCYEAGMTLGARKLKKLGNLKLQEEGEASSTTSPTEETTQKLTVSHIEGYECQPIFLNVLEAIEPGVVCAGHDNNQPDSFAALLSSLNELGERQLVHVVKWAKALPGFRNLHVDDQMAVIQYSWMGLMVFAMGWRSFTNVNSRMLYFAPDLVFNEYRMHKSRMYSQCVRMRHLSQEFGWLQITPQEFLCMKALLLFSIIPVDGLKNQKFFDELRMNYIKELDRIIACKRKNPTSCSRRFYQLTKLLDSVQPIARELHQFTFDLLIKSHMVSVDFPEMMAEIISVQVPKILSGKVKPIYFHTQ

For `CCCc1ccc(N)cc1`, the Potency entry in experiment [1], in [2], in experiment [4], in experiment [5], in experiment [6] and in experiment [7] was “inactive” each time. The Potency entry (in experiment [9]; in experiment [10]; in the experiment with Aromatase (Homo sapiens)) was “inactive” each time. Moreover, the compound was classed as inactive in [3], in experiment [8] and in [11].

Take `C1C2OC2C2C1C1CC2C2OC12` (stereo unspecified): the Potency entry (in [12]; in [1]; in experiment [2]; in experiment [5]; in [6]; with Aromatase (Homo sapiens)) was “inactive” in each case. The compound was classed as inactive in [3], in experiment [8] and in [11].

`CC(=O)N[C@@H](CCC(N)=O)C(=O)O`: the Potency result in experiment [12], in experiment [1], in experiment [2], in experiment [13], in experiment [4] and in [5] was “inactive” in each case. The Potency entry (in experiment [6]; in experiment [7]; in experiment [9]; in experiment [10]; in [14]; with Aromatase (Homo sapiens)) was “inactive” throughout. For the same compound, the outcome in experiment [3] and in [8] was inactive.

With `NC(=O)c1c(Cl)cccc1Cl`, the Potency entry in experiment [12], in experiment [1], in [2], in experiment [13], in experiment [4] and in experiment [5] was “inactive” in each case. The Potency entry (in experiment [6]; in experiment [7]; in [9]; in [10]; in experiment [14]; with Aromatase (Homo sapiens)) was “inactive” throughout. The compound was classed as inactive in [3], in experiment [8] and in [11].

Consider `CC1(C)SC(C)(C)SC(C)(C)S1`, for which the Potency result in experiment [12], in [1], in experiment [15], in experiment [17], in experiment [13] and in experiment [4] was “inactive” in each case. The Potency entry in experiment [5], in experiment [6], in experiment [7], in experiment [9], in [10] and in experiment [14] was “inactive” each time. The Potency result with Aromatase (Homo sapiens) is “inactive”. Moreover, the compound was classed as inactive in experiment [3], in experiment [16], in experiment [18], in experiment [8] and in experiment [11].

Consider `Cn1ccc2cc3c(cc21)CCN3C(=O)Nc1cccnc1`, for which the values for the Potency in experiment [1], in [2] and in experiment [10] were 13.3 µM (active), 26.6 µM (active) and 5.31 µM (active), respectively. The call in [3], in [8] and in [11] was inactive. Further, the Potency result (in experiment [5]; in experiment [6]; in the experiment with Aromatase (Homo sapiens)) was “inactive” each time.

In the case of `CC(C)(C)OC(=O)N1C[C@@H](F)C[C@H]1C(=O)O`, the Potency entry in experiment [12], in [1], in experiment [13], in [4], in experiment [5] and in [6] was “inactive” in each case. Besides, the Potency result (in [7]; in experiment [9]; in experiment [10]; in [14]; with Aromatase (Homo sapiens)) was “inactive” each time. The result in [3], in experiment [8] and in [11] was inactive.

As for `CC(C)c1ccc2oc3nc(N)c(C(=O)O)cc3c(=O)c2c1`, the Potency result (in experiment [12]; in experiment [1]; in experiment [15]; in experiment [13]; in [6]; in the experiment with Aromatase (Homo sapiens)) was “inactive” in each case. For the same compound, the compound was called inactive in [3], in experiment [18], in [8] and in [11]. In addition, in experiment [17], the Potency is 11.9 µM (active).

Consider `C=C[Si](OC)(OC)OC`, for which the Potency result in experiment [12], in [1], in [2], in [13], in experiment [5] and in experiment [6] was “inactive” in each case. The Potency result (in [7]; in experiment [9]; in [10]; in experiment [14]; in the experiment with Aromatase (Homo sapiens)) was “inactive” in each case. The compound was called inactive in experiment [3], in experiment [8] and in [11].

Take `CN(C)N=Nc1ccccc1`: the Potency entry in [12], in experiment [1], in experiment [2], in [4], in experiment [5] and in experiment [6] was “inactive” each time. The compound was classed as inactive in experiment [3], in [8] and in experiment [11].

Regarding `Nc1ccc2cc(S(=O)(=O)O)ccc2c1`, the Potency result in experiment [12], in experiment [1], in [2], in experiment [13], in experiment [4] and in experiment [5] was “inactive” in each case. The Potency entry (in experiment [6]; in experiment [7]; in [9]; in experiment [10]; in [14]; with Aromatase (Homo sapiens)) was “inactive” each time. The compound was called inactive in [3], in experiment [8] and in experiment [11].

For `C=CC(=O)N1CCOCC1`, the Potency entry in [1], in experiment [2], in [13], in experiment [4], in experiment [5] and in experiment [6] was “inactive” throughout. Also, the Potency result in the experiment with Aromatase (Homo sapiens) was “inactive”. Also, the call in experiment [3], in experiment [8] and in experiment [11] was inactive.

Consider `C[N+](C)(C)CC[N+]1(C)Cc2c(Cl)c(Cl)c(Cl)c(Cl)c2C1`, for which the Potency result in experiment [12], in experiment [1], in experiment [2], in experiment [13], in experiment [4] and in experiment [5] was “inactive” in each case. The Potency entry (in experiment [6]; in [7]; in [9]; in experiment [10]; in experiment [14]; in the experiment with Aromatase (Homo sapiens)) was “inactive” throughout. The compound was called inactive in experiment [3], in [8] and in experiment [11].

In the case of `Cc1nc(-c2ccc(OCC(C)C)c(C#N)c2)sc1C(=O)O`, the Potency entry (in experiment [12]; in [13]; in [4]; in experiment [6]; in experiment [9]; in the experiment with Aromatase (Homo sapiens)) was “inactive” in each case. The call in [3], in [18] and in [11] was inactive. The Potency in [17] is 1.19 µM (active); in experiment [5], 13.3 µM (active).
